Our source for the outcome and AC50 values is PubChem BioAssay (EPA / NIEHS).

Each structure is given as a SMILES string. Records with an inconclusive call do not appear. Some structures have more than one record in an assay (separate samples or runs), and their calls can disagree. Calls of active or inactive are those of the source. The calls were made as follows, unless noted: active = hit-call score of the fitted dose curve at least 0.9, where 1 is the maximum; inconclusive = response in the unintended direction; inactive = score below 0.9.

Assay [1] is described as follows: TOX21_p53_BLA_p2_viability: Viability Assessment in the Tox21 HCT-116 p53 Agonism Beta-lactamase Assay, Phase 2 (AID 2283591).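 Also: compound exposure lasted 16 h at 37 °C; actives lower the ATP signal meaning cytotoxicity.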 The essentials: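 HCT-116 p53-bla cells (4000/well) rested 5 h at 37C, then received compounds in DMSO (217-fold dilution) for 16 h at 37C, 5% CO2. After the CCF4 read, CellTiter-Glo was added; ATP luminescence was read after 30 min at room temperature.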

Assay [2] is described as follows: TOX21_p53_BLA_p3_viability: Viability Assessment in the Tox21 HCT-116 p53 Agonism Beta-lactamase Assay, Phase 3 (AID 2283593).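 Also: cells exposed to compound for 16 h before reading.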 The essentials:
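HCT-116 cells (4000/well) rested 5 h at 37C, then got DMSO compounds by pin tool (217-fold dilution) for 16 h at 37C, 5% CO2. After the bla read, CellTiter-Glo was added and luminescence read at 30 min, room temperature.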

The nature of assay [3]: TOX21_p53_BLA_p4_viability: Viability Assessment in the Tox21 HCT-116 p53 Agonism Beta-lactamase Assay, Phase 4 (AID 2283597).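 Also: hits lower the luminescence signal meaning cytotoxicity.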 Put shortly: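 Cells plated, 5 h pre-incubation; DMSO compounds pinned (217-fold dilution); 16 h, 37C/5% CO2; CCF4-AM 2 h RT; CellTiter-Glo 30 min RT; luminescence read.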
Assay [4] has as its target Cellular tumor antigen p53 (Homo sapiens) (UniProt P04637). Description: TOX21_p53_BLA_p3_ratio: Tox21 HCT-116 p53 Agonism Beta-lactamase Assay, Ratio, Phase 3 (AID 2283596). The essentials: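 HCT116 p53-bla cells (4000/well) given compound in DMSO (217-fold dilution) after 5 h, incubated 16 h at 37C. CCF4-AM substrate 2 h at room temperature; 460/530 nm emission ratio, gain fitted against DMSO.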

Assay [5] has the same target. Description: TOX21_p53_BLA_p5_ratio: Tox21 HCT-116 p53 Agonism Beta-lactamase Assay, Ratio, Phase 5 (AID 2283599). Put shortly:
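HCT-116 cells carrying a p53-inducible beta-lactamase reporter were seeded at 4000 cells/well and dosed after 5 h with compound in DMSO (217-fold dilution). After 16 h at 37C, CCF4-AM substrate was added for 2 h, and the 460/530 nm emission ratio was scored as gain-of-signal versus DMSO.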

Assay [6] has the same target. Kind of assay: TOX21_p53_BLA_p4_ratio: Tox21 HCT-116 p53 Agonism Beta-lactamase Assay, Ratio, Phase 4 (AID 2283601). Put shortly: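 HCT116 cells carrying an inducible beta-lactamase reporter were plated at 4000 cells/well, rested 5 h, then exposed to compounds in DMSO (217-fold dilution) for 16 h at 37C. CCF4-AM substrate was loaded 2 h at room temperature; 460/530 nm emission ratio scored gain-of-signal versus DMSO.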

The nature of assay [7]: CCTE_Harrill_HTTr_Viability_MCF7: CCTE's 6-hour Cell Viability Assessment for the High-Throughput Transcriptomics (HTTr) Platform, in MCF-7 cells cultured in DMEM + 10% fetal bovine serum, Harrill Lab (AID 2284010; active = hit-call score of the fitted dose curve at least 0.9, where 1 is the maximum; inactive = score below 0.9). Put shortly:
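MCF-7 cells in DMEM + 10% FBS, 384-well, exposed 6 h to an eight-point dilution series. Membrane integrity scored by high-content imaging of propidium iodide exclusion; bidirectional fit versus DMSO.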

The nature of assay [8]: CCTE_Harrill_HTTr_Apoptosis_MCF7: CCTE's 6-hour Apoptosis Assessment for the High-Throughput Transcriptomics (HTTr) Platform, in MCF-7 cells cultured in DMEM + 10% fetal bovine serum, Harrill Lab (AID 2284011; active = hit-call score of the fitted dose curve at least 0.9, where 1 is the maximum; inactive = score below 0.9). The essentials: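 MCF-7 (DMEM + 10% FBS), 384-well; 8-pt dilution series, 6 h chemical exposure; caspase-3/7 activation via CellEvent Caspase 3/7 Green, HCI; bidirectional fit vs DMSO.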

Assay [9] is described as follows: TOX21_p53_BLA_p5_viability: Viability Assessment in the Tox21 HCT-116 p53 Agonism Beta-lactamase Assay, Phase 5 (AID 2283600). The essentials:
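4000 cells/well; 5 h pre-incubation; DMSO compounds pin-transferred, 217-fold dilution; 16 h, 37C/5% CO2; CCF4-AM 2 h RT; CellTiter-Glo 30 min RT; luminescence.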

Assay [10] can be described thus: TAMU_PeakParms_SingleDonor1434_Chronotropy: Texas A&M University (TAMU) 1.5-hr Human Induced Pluripotent Stem Cell (iPSC)-derived Cardiomyocytes Calcium (Ca+2) Flux Assay for Cardiotoxicity: Chronotropy (changes in peak frequency) (AID 2284217; active = hit-call score of the fitted dose curve at least 0.9, where 1 is the maximum; inactive = score below 0.9). Conditions: actives raise or lower the signal. The essentials:
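iPSC-CMs, donor 1434; 4 conc (0.2–100 uM), 0.5% v/v DMSO, 90 min, 37C/5% CO2; Ca2+ flux fluorescence → peak.freq.avg; peak.freq.avg = 0 dropped; bidirectional fit vs DMSO; EC05 POD.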

Assay [11] is described as follows: TAMU_HCS_1.5hr_SingleDonor1434_Cytotoxicity: Cytotoxicity Assessment using High-content Screening (HCS) Fluorescent Imaging for the Texas A&M University (TAMU) 1.5-hr Human Induced Pluripotent Stem Cell (iPSC)-derived Cardiotoxicity Assay (AID 2284234). The essentials:
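Human iPSC-derived cardiomyocytes dosed at 0.2, 1, 10, 100 uM final (0.5% DMSO) for 90 min at 37 C. Hoechst 33342-stained nuclei counted by 10x high-content imaging; POD is EC10, a 10% drop in total cell count versus DMSO.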

Assay [12] can be described thus: TAMU_PeakParms_SingleDonor1434_QT: Texas A&M University (TAMU) 1.5-hr Human Induced Pluripotent Stem Cell (iPSC)-derived Cardiomyocytes Calcium (Ca+2) Flux Assay for Cardiotoxicity: QT (decay-rise ratio) (AID 2284235). Put shortly:
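iPSC-derived cardiomyocytes (single donor 1434) dosed at 0.2, 1, 10, 100 uM final in 0.5% DMSO, 90 min at 37C. Ca2+ flux fluorescence decay/rise ratio; EC05 (5% increase versus DMSO) as POD, excluding beat-arrest and severe-notch data.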

Assay [13] in a line: TAMU_PeakParms_SingleDonor1434_Asystole: Texas A&M University (TAMU) 1.5-hr Human Induced Pluripotent Stem Cell (iPSC)-derived Cardiomyocytes Calcium (Ca+2) Flux Assay for Cardiotoxicity: Asystole (quiescence of beating) (AID 2284328). Put shortly:
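Human iPSC-derived cardiomyocytes (donor 1434) were exposed to 0.2, 1, 10 and 100 uM compound in 0.5% DMSO for 90 min at 37C. Ca2+-dye fluorescence gave average peak frequency; POD is EC95, a 95% beat-rate drop versus DMSO.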

Chain of Cellular tumor antigen p53 (Homo sapiens) (P04637 whole entry, looked up): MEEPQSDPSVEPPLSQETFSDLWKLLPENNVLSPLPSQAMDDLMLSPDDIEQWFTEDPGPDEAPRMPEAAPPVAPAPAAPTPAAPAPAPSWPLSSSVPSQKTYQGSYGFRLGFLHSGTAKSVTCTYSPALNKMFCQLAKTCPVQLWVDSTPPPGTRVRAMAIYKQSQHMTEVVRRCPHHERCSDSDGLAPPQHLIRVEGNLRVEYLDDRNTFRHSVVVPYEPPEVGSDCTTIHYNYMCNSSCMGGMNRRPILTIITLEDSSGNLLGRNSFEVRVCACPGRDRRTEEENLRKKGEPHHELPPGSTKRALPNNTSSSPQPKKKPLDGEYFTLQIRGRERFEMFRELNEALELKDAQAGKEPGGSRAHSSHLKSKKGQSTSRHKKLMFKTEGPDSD

For `NC(=O)CCCCC1CCSS1` (stereo not drawn), the result in assay [1], in [2] and in assay [3] was inactive.

For `Cc1cccc2nccnc12`, the result in assay [1], in assay [2], in assay [4], in assay [5] and in assay [6] was inactive.

Take `Nc1c(CC(=O)O)cccc1C(=O)c1ccc(Br)cc1`: the call in assay [1], in assay [2], in assay [4], in [6], in [7] and in [8] was inactive.

For `CC(C)=CCCC(C)=CC=NO`, the compound was called inactive in assay [1], in assay [2] and in assay [3].

For `CCCCCCc1ccc(-c2ccc(C#N)cc2)cc1`, the compound was called inactive in assay [1], in assay [2] and in assay [3].

Turning to `CCCc1nn(C)c2c(=O)[nH]c(-c3cc(S(=O)(=O)N4CCN(C)CC4)ccc3OCC)nc12`, the compound was called inactive in [1], in assay [2], in [4] and in assay [9].

For `COC(OC)OC`, the compound was called inactive in assay [1], in [2], in [4] and in assay [6].

As for `CC(N)C(=O)OC(C)(C)Cc1ccc(Cl)cc1` (stereo not drawn), the compound was classed as inactive in assay [1], in assay [2], in assay [4], in [9] and in assay [6].

In the case of `NC1CCN(c2cccc(Cl)n2)CC1`, the compound was classed as inactive in [1], in assay [2], in assay [4], in [5], in assay [9] and in [6].

By AC50 is commonly meant the concentration at which the activity in the assay is half-maximal. As to `COc1ccc(CCN(C)CCCC(C#N)(c2ccc(OC)c(OC)c2)C(C)C)cc1OC` (stereo not drawn), the call in [1], in assay [2], in assay [3], in assay [9], in assay [7] and in assay [8] was inactive. The result in assay [10], in assay [11], in [12] and in assay [13] was inactive. In assay [3], the AC50 was 39.2 µM (active).

`CCOC(=O)Cn1c(=O)sc2cccc(Cl)c21`: the compound was classed as inactive in assay [1], in [2], in [4], in [5] and in assay [9].

Take `COC(=O)[C@H]1[C@H]2C[C@@H]3c4[nH]c5cc(OC)ccc5c4CCN3C[C@H]2C[C@@H](OC(=O)COc2ccc(OC)cc2)[C@@H]1OC`: the call in assay [1], in [2], in assay [4], in assay [5], in [9] and in assay [6] was inactive.

With `O=C(O)c1ccccc1Cl`, the compound was classed as inactive in assay [1], in assay [2], in assay [4], in assay [5], in [9] and in assay [6].

Consider `COCC(=O)Nc1c(I)c(C(=O)NCC(O)CO)c(I)c(C(=O)N(C)CC(O)CO)c1I` (stereo not drawn), for which the call in assay [1], in [2], in [4], in assay [9] and in assay [6] was inactive.

Take `COc1cc(OC)cc(OC)c1`: the compound was classed as inactive in assay [1], in assay [2], in [4], in [5], in assay [9] and in assay [6].
